Screening data from PubChem BioAssay.
In the library only some 28% were active in any assay of this set; here they are far more common.
DAT uptake mod – changed human dopamine transporter uptake under cocaine IC80; Q01959; LLC-PK1 hDAT cells, [14C]-dopamine uptake with cocaine IC80; actives deviate in either direction; B-score at 10 µM; actives 1.3% (n = 110,000);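 active = Z score or B-score, a plate-position-corrected score, falls beyond the plate's 99.7% confidence bounds, in either direction; inactive = both scores lie inside the 99.7% bounds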;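 note: scored against the spread of the other compound wells on the same plate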
CYP2C19 inh – inhibitors of human CYP2C19; P33261; CYP2C19 Supersomes, luciferin-H EGE luminescence, 30 min; inhibition, % at 5 µM; actives 21% (n = 96,000); AID 778;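 active = CYP2C19 inhibition above a set limit at 5 µM in the primary screen, cut at about 50% in these data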;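 note: plate controls were negative control wells for no effect and 2.5 mM tranylcypromine positive control for full effect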
D1 allo mod – allosterically modulates the human D1 dopamine receptor. P21728. HEK293 D1, CRE-luciferase, dopamine EC30 potentiation; actives deviate in either direction. B-score at 10 µM. actives 5.9% (n = 58,000). AID 641;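 active = luminescence count or its row- and column-corrected plate score outside the 99.7% band of the plate's sample wells, on either side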
CYP2C9 act – increases human cytochrome P450 2C9 activity. P11712. recombinant CYP2C9, luciferin-H conversion, luminescence; active compounds read high; factor 1 = untreated enzyme, 0 = blocked. activation factor at 5 µM. actives 1.4% (n = 96,000). AID 1024;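 active = activation factor of 2 or more for CYP2C9 at a 5 µM dose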;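 note: 0 = sulfaphenazole-blocked wells and 1 = vehicle-only wells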
Target sequence (P11712 whole entry, looked up): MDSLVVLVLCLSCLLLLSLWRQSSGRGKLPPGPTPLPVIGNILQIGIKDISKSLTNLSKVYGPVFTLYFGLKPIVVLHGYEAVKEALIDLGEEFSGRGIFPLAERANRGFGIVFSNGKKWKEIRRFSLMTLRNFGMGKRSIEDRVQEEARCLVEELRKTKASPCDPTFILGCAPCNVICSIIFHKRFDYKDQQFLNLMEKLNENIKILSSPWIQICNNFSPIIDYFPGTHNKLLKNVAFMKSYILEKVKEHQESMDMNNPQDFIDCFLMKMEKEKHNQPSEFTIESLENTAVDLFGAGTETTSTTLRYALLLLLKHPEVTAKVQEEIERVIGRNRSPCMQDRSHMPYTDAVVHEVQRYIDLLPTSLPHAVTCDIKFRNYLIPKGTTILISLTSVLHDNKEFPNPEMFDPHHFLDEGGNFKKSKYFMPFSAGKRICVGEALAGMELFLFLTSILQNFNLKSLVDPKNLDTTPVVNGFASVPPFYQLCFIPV
CYP2C19 activ – activators of human cytochrome P450 2C19. recombinant CYP2C19, luciferin-H EGE luminescence; active compounds read high; 0 = fully inhibited enzyme, 1 = untreated enzyme. activation factor at 5 µM. 96,000 tested, under 10 active;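 active = activation factor of at least 2 at 5 µM in the primary screen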;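 note: 0 = wells with 2.5 mM tranylcypromine and 1 = vehicle-only wells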
CYP2C9 inhib – inhibitors of human CYP2C9. CYP2C9 Supersomes, luciferin-H conversion, luminescence. P11712. inhibition, % at 5 µM. actives 20% (n = 96,000);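 active = blocking of liver enzyme CYP2C9 beyond about 50% at 5 µM, limit read from the data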
* = called active by the depositor; . = no result shown.

SMILES	DAT uptake mod	CYP2C19 inh	D1 allo mod	CYP2C9 act	CYP2C19 activ	CYP2C9 inhib
COCCCNC(=O)C12CCC(C)(C(=O)C1)C2(C)C (configuration not stated)	0.295	-18.2	0.844	1	1.2	-0.9
CCOC(=O)N1CCC(N2Cc3cccc(C(=O)NCc4ccc5c(c4)OCO5)c3C2=O)CC1	.	.	1.44	.	.	.
Cc1cc(C(=O)Nc2c(C)cccc2C)n(-c2ccccc2)n1	-0.234	7.9	.	0.9	0.9	10.1
CN(C)c1ccc(NC(=O)CN2C(=O)CC(c3ccccc3)=Nc3ccccc32)cc1	-0.599	6.4	0.332	0.3	0.9	72.2*
CCN(CC)C(=O)/C(=C\c1ccc(Br)cc1)NC(=O)c1ccccc1OC	14.6*	27.8	.	0.3	0.7	73.3*
COc1cccc(NS(=O)(=O)c2cc(C)ccc2OC)c1	-0.0942	69.2*	0.481	0.5	0.3	52.3*
O=C(Cn1cc2c(n1)CCCC2)NC1CCCCCC1	1.58	17.0	.	1	0.8	1.3
COc1ccc(S(=O)(=O)N(C)CC(=O)Nc2ccc(C(F)(F)F)cc2)cc1Cl	0.312	6.7	.	0.4	0.9	56.6*
CC(C)(Oc1ccc(Cl)cc1)C(=O)NCc1ccncc1	0.3	99.4*	1.51	0	0	98.3*
N#CCCn1c(SCC(=O)NCC2CCCO2)nc2ccccc21 (configuration not stated)	1.57	8.9	-0.162	1.3	0.9	-31.4
Cc1cccc2c(=O)oc(-c3ccc4c(c3)C(=O)N(CC3CCCO3)C4=O)nc12 (configuration not stated)	.	.	-0.163	.	.	.
O=C(O)C[C@H]1c2cc(C(F)(F)F)ccc2S(=O)(=O)N1C1CCCCC1	-0.763	.	.	.	.	.
CCCCNC(=O)Cn1c(=O)oc2cc(S(=O)(=O)N3CC(C)CC(C)C3)ccc21 (configuration not stated)	-0.713	11.6	.	0.4	0.9	56.6*
Cc1ccc(Sc2cc(Cl)nc(N)n2)cc1	0.186	4.0	.	1	1	3.8
O=C(NCCSCc1ccco1)Nc1ccccc1	-1.46	78.6*	-0.0538	0.7	0.2	25.1
CCOc1ccc(Br)cc1/C=N/NC(=O)c1ccncc1	0.918	90.7*	.	0.2	0.1	83.0*
COCCNC(=O)c1ccc(CN2CCOCC2)cc1	-0.374	.	.	.	.	.
CCOC(=O)c1c(C)nc2c(c1C)/C(=N/O)CC(C)(C)C2	-0.0427	64.0*	0.863	0.5	0.4	54.1*
CCOC(=O)C(C)Sc1nc(-c2ccco2)cc(C(F)(F)F)c1C#N (configuration not stated)	0.228	7.4	-1.33	0.8	0.9	19.9
CC(=O)Oc1c(S(=O)(=O)c2ccccc2)c(C)nn1C(C)(C)C	1.78	85.8*	-0.93	0.9	0.1	6.6
Cc1ccccc1Cn1cccc1/C=C1/C(=N)N2C=CSC2=NC1=O	-0.00482	45.5	.	0.1	0.5	85.2*
CC1CCC(=C(C#N)c2nc(-c3cc4ccccc4oc3=O)cs2)CC1 (configuration not stated)	-0.00974	36.9	.	0.1	0.6	88.0*
Cc1ccc(-c2ccc(/C=N/c3ncn[nH]3)o2)cc1Cl	0.037	-4.2	-2.37	1.1	1	-12.9
CCC(=O)N(Cc1cc2c(C)ccc(C)c2[nH]c1=O)C1CCCCC1	-0.478	5.0	1.07	0.8	0.9	18.2
CN(CC(=O)Nc1ccc(F)c(F)c1)S(=O)(=O)c1cccc2nsnc12	0.712	38.7	0.869	0.3	0.6	70.0*
SMILES	DAT uptake mod	CYP2C19 inh	D1 allo mod	CYP2C9 act	CYP2C19 activ	CYP2C9 inhib
CCN(CC)c1ccc2c(c1)CCCN2	-0.0234	.	-3.39*	.	.	.
C=CCNc1oc(Cc2cccc3ccccc23)nc1C#N	0.824	99.6*	-0.814	0.4	0	64.7*
CCOC(=O)C1CCC2(CC1)C(C#N)=C(N)Oc1n[nH]c(C)c12 (configuration not stated)	-0.805	.	.	.	.	.
CC(=O)N1CCN(c2ccccc2NC(=O)COc2cc(C)ccc2C(C)C)CC1	-0.391	89.5*	-5.32*	0.1	0.1	94.3*
O=S(=O)(c1ccc(N2CCN(c3ccc(F)cc3)CC2)cc1)N1CCCC1	-0.0468	1.2	0.497	0.9	1	6.9
CCN(CC)C(=O)COc1cc(C)cc2oc(=O)cc(-c3ccccc3)c12	0.262	28.8	.	0.8	0.7	22.8
Cc1nc(CC(=O)O)c(-c2ccccc2)s1	-0.484	-3.1	0.0538	1	1	3.9
O=C(Nc1ccccn1)c1cccs1	-1.09	-12.5	.	1.2	1.1	-16.2
